Compound activity deposited in PubChem BioAssay by National Center for Advancing Translational Sciences (NCATS).
A selection: hits, their analogues and other compounds. The true share with any hit is near 5.3%.
ALOX12 inhib: qHTS Assay for Inhibitors of 12-hLO (12-human lipoxygenase); purified 12-hLO, xylenol orange hydroperoxide absorbance; Potency, µM (series often up to 57.1 µM), actives largely listed as inhibitors; Polyunsaturated fatty acid lipoxygenase ALOX12 (Homo sapiens), P18054; hit rate 0.12% among 150,000; further: nearly all actives have a fitted effect of over 55% in size
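Purified human 12hLO (150 nM), preincubated 15 min with compound, then 40 uM arachidonic acid for 30 min, room temperature, Hepes pH 7.0 with 0.01% Triton X-100. Hydroperoxide detected by ferrous iron/xylenol orange; 573/405 nm absorbance ratio gives reaction progress.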
PNC inhibitor: High Content Assay for Compounds that inhibit the Assembly of the Perinucleolar Compartment | activity change (PNC), negative = inhibition, % at 10 µM | PC3M PTB-GFP, PNC prevalence imaging, 16 h; hits give low values | hit rate 3.1% among 140,000;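 active means readout at or below -70, meaning at least 70% loss of cells showing the perinucleolar compartment, a nuclear body marking cancer cells; inconclusive means readout between -30 and a set limit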
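Read-out is percentage of cells bearing a perinucleolar compartment, from automated 20x imaging of fixed, Hoechst-stained PC3M PTB-GFP cells. Cells were seeded 4 h, then exposed 16 h to compound (23 nl of library stock) in duplicate plates.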
IMPase Li cell: qHTS Assay for Identifying the Cell-Membrane Permeable IMPase Inhibitors: Potentiation with Lithium; CHO-M1 cells, IP1 TR-FRET (IP-One), carbachol + lithium; Potency, µM (doses to about 59.4 µM), hits mostly inhibitors; hit rate 0.35% among 210,000; AID 1457, 2008;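 further: IP1 builds up when IMPase is blocked and the TR-FRET signal falls; nearly all actives have a fitted effect of over 50% in size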
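Readout is a homogeneous TR-FRET IP1 immunoassay (Ex 320, Em 665 and 620), where raised cytosolic IP1 lowers signal. Cells were CHO-M1 treated 30 min at 37C with test compounds plus a little lithium; AC50 values came from Hill-equation fitting.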
IMPase cell inh: qHTS Assay for Identifying the Cell-Membrane Permeable IMPase Inhibitors | inhibition (IP1 accumulation), % at 46.1 µM | 120,000 tested, under 10 active | CHO-M1 cells, IP1 accumulation, HTRF TR-FRET ratio | AID 901, 2007 | Inositol monophosphatase 1 (Rattus norvegicus), P97697; active means well fitted curve in the direction sought with a large enough effect in the signal ratio, not every such curve was filed as active; inconclusive means small, poorly fitted or top-dose-only effect, or a change in a side signal; inactive means no such curve, though single readings can be large or run the other way; the % refers to the signal ratio;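 further: cells stimulated with carbachol in lithium chloride buffer; higher means more IMPase inhibition seen as more IP1 and lower FRET ratio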
Target sequence (P97697 whole entry, looked up): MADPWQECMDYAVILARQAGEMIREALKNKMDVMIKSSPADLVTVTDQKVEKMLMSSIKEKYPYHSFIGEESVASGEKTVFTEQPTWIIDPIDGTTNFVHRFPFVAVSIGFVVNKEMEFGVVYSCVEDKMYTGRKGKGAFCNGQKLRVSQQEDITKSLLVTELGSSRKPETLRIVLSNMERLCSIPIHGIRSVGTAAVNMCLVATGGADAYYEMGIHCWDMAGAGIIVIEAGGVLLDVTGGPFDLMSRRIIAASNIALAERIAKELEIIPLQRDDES
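The IP-One HTRF competitive assay in carbachol-stimulated CHO-M1 cells quantifies cellular IP1. Compounds spanned up to 46 uM final, and activity is expressed as AC50 from concentration-response fits of the ratio and donor data.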
15-hLO-2 inh: qHTS Assay for Inhibitors of 15-hLO-2 (15-human lipoxygenase 2); Potency, µM (doses to about 57.1 µM), actives largely listed as inhibitors; AID 881, 2007; hit rate 0.56% among 110,000; purified 15hLO-2, xylenol orange hydroperoxide absorbance; Polyunsaturated fatty acid lipoxygenase ALOX15B (Homo sapiens), O15296; further: nearly all actives have a fitted effect of over 60% in size
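Read-out: hydroperoxide product oxidises ferrous iron, measured as xylenol orange complex via the 573-to-405 nm absorbance ratio after 30 min. Reaction: 50 nM enzyme, 15 min compound preincubation, 45 uM arachidonic acid, 90 min RT, Hepes pH 7.5 with Triton X-100.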
HPGD inh: qHTS Assay for Inhibitors of HPGD (15-Hydroxyprostaglandin Dehydrogenase); Potency, µM, most hits filed as inhibitors; purified HPGD, NADH fluorescence kinetic, PGE2 substrate; hit rate 4.3% among 150,000; active means well fitted inhibition curve with a large enough effect, not every such curve was filed as active; inconclusive means small, poorly fitted or top-dose-only effect, or another doubt; inactive means no such curve, though single readings can be large or run the other way
Target sequence (P15428 whole entry, looked up): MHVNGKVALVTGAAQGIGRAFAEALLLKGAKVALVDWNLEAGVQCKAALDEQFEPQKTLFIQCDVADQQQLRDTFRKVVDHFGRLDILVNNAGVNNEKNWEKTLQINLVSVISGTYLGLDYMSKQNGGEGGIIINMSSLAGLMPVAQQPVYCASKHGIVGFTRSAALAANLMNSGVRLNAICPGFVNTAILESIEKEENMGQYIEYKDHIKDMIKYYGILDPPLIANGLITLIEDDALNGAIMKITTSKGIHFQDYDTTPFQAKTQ
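NADH formation kinetics: reaction with 30 uM PGE2 and 1 mM NAD+ (final), 20 nM enzyme, Tris-HCl pH 8 with Tween 20, after 15 min compound preincubation at room temperature. Fluorescence change, last versus first of five reads.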
Numbers stand for hits; [ ] = remark or other dose. Unless noted, the call rests on the fitted dose curve; in most records, active means well fitted curve in the direction sought with a large enough effect; inconclusive means small, poorly fitted or top-dose-only effect, or another doubt; inactive means no such curve, though single readings can be large; an effect the other way counts as inactive or inconclusive.

Screening COC(=O)C(C(=O)OC)C(Cc1cc(F)cc(F)c1F)NC=O (stereo not drawn) returned IMPase Li cell inactive and HPGD inh inactive.
`Cc1ccccc1N(CC(=O)NC1CCCC1)C(=O)C1(C)CC(=O)N=C2C=CC=CN21` (stereo not drawn) gave ALOX12 inhib inactive, PNC inhibitor -115.7, IMPase Li cell inactive and HPGD inh inconclusive.
Screening CC[C@@H]1OC(=O)[C@H](C)[C@H](O[C@@H]2C[C@](C)(OC)[C@H](O)[C@H](C)O2)[C@H](C)[C@H](O[C@@H]2O[C@@H](C)C[C@@H](N(C)C)[C@@H]2O)[C@](C)(O)C[C@H](C)C(=NOCOCCOC)[C@H](C)[C@H](O)[C@]1(C)O returned ALOX12 inhib inactive, IMPase Li cell inactive, IMPase cell inh inactive, 15-hLO-2 inh inactive and HPGD inh inactive.
`Cc1ccc2nsnc2c1S(=O)(=O)N(Cc1ccco1)Cc1cc2cccc(C)c2[nH]c1=O` gave ALOX12 inhib inactive, PNC inhibitor inactive, IMPase Li cell inactive, IMPase cell inh inconclusive, 15-hLO-2 inh inactive and HPGD inh inactive.
`CC1CCC(C(=O)NNC(=O)c2cc(-c3ccco3)[nH]n2)CC1` (stereo not drawn) gave IMPase Li cell inactive.
Screening NC(N)=NCCC[C@H](NC(=O)CC1(CC(=O)N2CCN(C3c4ccccc4NC(=O)c4ccccc43)CC2)CCCC1)C(=O)NCCn1c(=O)n(-c2ccccc2)n(-c2ccccc2)c1=O (stereo partly drawn) returned ALOX12 inhib inactive, IMPase Li cell inactive, 15-hLO-2 inh inactive and HPGD inh inactive.
`Cc1cc(C)c2[nH]c(=O)c(CN(CC3CCCO3)C(=S)NCc3ccco3)cc2c1` (stereo not drawn) gave ALOX12 inhib inactive, PNC inhibitor -81.6, IMPase Li cell inactive and HPGD inh inactive.
c1ccc(-c2cnc(-c3ccc(-c4ncc(-c5ccccc5)o4)cc3)o2)cc1 was read as ALOX12 inhib inactive[11.4 µM], IMPase Li cell inactive, 15-hLO-2 inh inactive[11.4 µM] and HPGD inh inactive.
COc1ccc(C(=O)N2CCC[C@@]3(CCN(c4ccccc4)C3)C2)cc1 was read as ALOX12 inhib inactive, IMPase Li cell inactive, 15-hLO-2 inh inactive and HPGD inh 14.1µM.
Screening COc1ccc2c(c1OC)C(Cc1ccccc1)N1CCc3cc4c(cc3C1=C2)OCO4 (stereo not drawn) returned ALOX12 inhib inconclusive, IMPase Li cell inactive, IMPase cell inh inactive, 15-hLO-2 inh inactive and HPGD inh inconclusive.
`COc1cccc(C(=O)NCC2CCCO2)c1` (stereo not drawn) gave ALOX12 inhib inactive, PNC inhibitor inactive, IMPase Li cell inactive, IMPase cell inh inactive, 15-hLO-2 inh inactive and HPGD inh 8.91µM.
Screening COc1ccc(C2=NN3C(=O)c4c(ccc(OC)c4OC)C3C2)cc1 (stereo not drawn) returned ALOX12 inhib inactive, PNC inhibitor inactive, IMPase Li cell inactive, IMPase cell inh inactive[1.84 µM], 15-hLO-2 inh inactive[11.4 µM] and HPGD inh inactive.
c1ccc2c(c1)OCC(c1nnc3n1-c1ccccc1SC3)O2 (stereo not drawn) was read as ALOX12 inhib inactive, PNC inhibitor inactive, IMPase Li cell inactive, IMPase cell inh inactive, 15-hLO-2 inh inactive and HPGD inh 13µM.
Screening O=C(c1ccco1)N1CCN(CC(O)Cn2c3ccccc3c3ccccc32)CC1 (stereo not drawn) returned ALOX12 inhib inactive, PNC inhibitor -87, IMPase Li cell inactive, IMPase cell inh inactive, 15-hLO-2 inh inactive and HPGD inh inactive.
For CC(=O)c1cc(F)c(N2CCN(C(=O)c3ccco3)CC2)cc1C the results were ALOX12 inhib inactive, PNC inhibitor inactive, IMPase Li cell inactive, IMPase cell inh inactive, 15-hLO-2 inh inactive[2.29 µM] and HPGD inh inactive.
`COc1ccc(-n2c(-c3ccccc3)nc(=S)c3c2CCCC3)cc1` gave ALOX12 inhib inactive, PNC inhibitor inactive, IMPase Li cell inactive, IMPase cell inh inactive, 15-hLO-2 inh inactive and HPGD inh inactive.
Screening O=C(CSc1nc2nc(-c3cccs3)cc(C(F)(F)F)c2c(=O)[nH]1)NCc1ccco1 returned ALOX12 inhib inactive, PNC inhibitor inactive, IMPase Li cell 8.9µM, IMPase cell inh inconclusive, 15-hLO-2 inh inactive and HPGD inh inconclusive.
CNC(=O)CSc1nnc(-c2cccnc2)n1CCc1ccccc1 was read as ALOX12 inhib inactive, PNC inhibitor inactive, IMPase Li cell inactive, IMPase cell inh inactive, 15-hLO-2 inh inactive and HPGD inh inactive.
For CC[N+](CC)(CC)CCOc1ccc(/C=C\c2ccccc2)cc1 the results were ALOX12 inhib inactive, IMPase Li cell inactive, IMPase cell inh inactive, 15-hLO-2 inh inactive and HPGD inh inconclusive.
`Cc1ccc(-c2cc(C(=O)N/N=C/C=C/c3ccccc3)n[nH]2)s1` gave ALOX12 inhib inactive, PNC inhibitor inactive, IMPase Li cell inactive and HPGD inh 31.6µM.
For COc1ccc(S(=O)(=O)CCc2nnc(NC(=O)c3cccs3)s2)cc1 the results were ALOX12 inhib inactive, PNC inhibitor inactive, IMPase Li cell inconclusive, IMPase cell inh inconclusive, 15-hLO-2 inh inactive and HPGD inh inactive.
CCCCOc1ccc(Cl)cc1CSc1nnc(C)n1N was read as ALOX12 inhib inactive, PNC inhibitor -97.1, IMPase Li cell inactive, IMPase cell inh inactive, 15-hLO-2 inh inactive and HPGD inh inactive.
`O=C(Oc1oc(-c2ccco2)nc1C=Nc1ccccc1)c1ccco1` gave ALOX12 inhib inactive, PNC inhibitor inconclusive, IMPase Li cell inactive, IMPase cell inh inactive, 15-hLO-2 inh inactive and HPGD inh 2µM.
For COc1ccccc1Cn1c(=O)c2ccccc2n2c(SCC(=O)N3CCCCC3)nnc12 the results were ALOX12 inhib inactive, PNC inhibitor inconclusive, IMPase Li cell 10µM, IMPase cell inh inconclusive and HPGD inh inconclusive.
`CCOCC(=O)Nc1cccc(OC)c1` gave ALOX12 inhib inactive, PNC inhibitor -89, IMPase Li cell inactive, IMPase cell inh inactive and HPGD inh inconclusive.
`COc1ccc2nc(NC(=O)C3CCCN(S(=O)(=O)c4cccc5nonc45)C3)sc2c1` (stereo not drawn) gave ALOX12 inhib inactive, PNC inhibitor -100, IMPase Li cell inactive, IMPase cell inh inactive and HPGD inh inactive.
`COc1ccc(Cc2nnc(NC(=O)Cc3cccs3)s2)cc1OC` gave ALOX12 inhib inactive, PNC inhibitor -100, IMPase Li cell inactive, IMPase cell inh inactive and HPGD inh inconclusive.
Screening CC1(C)CC(=O)C(C=Nc2ccc(O)cc2)=C(O)C1 returned ALOX12 inhib inactive, PNC inhibitor inactive, IMPase Li cell inactive, IMPase cell inh inactive, 15-hLO-2 inh inactive and HPGD inh inactive.
Screening CCOC(=O)c1[nH]c2c(c1Cc1ccccc1)C(=O)CC(c1ccc(OC)cc1)C2 (stereo not drawn) returned IMPase cell inh inactive.
`COCCCN(C(=S)Nc1cc(C)cc(C)c1)C(C)c1ccncc1` (stereo not drawn) gave ALOX12 inhib inactive, PNC inhibitor inactive, IMPase Li cell inactive and HPGD inh inactive.
